# PubChem BioAssay AID1159580 (chemical genetic matrix, 2015)
# About 2,000 (36%) of roughly 5,500 compounds were called active. Roughly 18% stayed inconclusive and do not appear here. Some of the results follow. A number with no mark means an inactive call. Rule as the data show it: active = normalized growth mostly below about 0.91 (no sharp cut-off); inconclusive = no clear call, values can overlap the other calls; inactive = mostly above about 0.92.
# Assay: chemical genetic growth profiling, strain panel (AID 1159580);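 also: tested at 20 µM; growth read once vehicle control cultures reached saturation at 30 °C; 1 = growth at the plate median or of vehicle wells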
# Conditions: S. cerevisiae deletion strains, growth OD
# [1] = locus YHR030C, strain SLT2, stronger effect = lower value
# [2] = locus YHR079C, strain IRE1, stronger effect = lower value
# [3] = locus YJL095W, strain BCK1, stronger effect = lower value
# [4] = locus YJR066W, strain TOR1, stronger effect = lower value
# [5] = locus YLR113W, strain HOG1, stronger effect = lower value
# [6] = locus YNL183C, strain NPR1, stronger effect = lower value
# [7] = locus YOR231W, strain MKK1, stronger effect = lower value
# [8] = locus YPL256C, strain CLN2, stronger effect = lower value
smiles,measurement,setting,value
CC(C)CC(NC(=O)CCN)C(=O)O (centres undefined),normalized growth,[1],0.976
same,normalized growth,[2],0.964
same,normalized growth,[3],0.974
same,normalized growth,[4],0.896
same,normalized growth,[5],0.986
same,normalized growth,[6],0.886
same,normalized growth,[7],0.993
same,normalized growth,[8],0.975
NCCCN=c1ccc2c3c1c(O)c1c(O)ccc(=O)c1c3[nH]n2CCNCCO,normalized growth,"locus YAR019C, strain CDC15, stronger effect = lower value",0.984
same,normalized growth,"locus YBL105C, strain PKC1, stronger effect = lower value",0.977
same,normalized growth,"locus YBR135W, strain CKS1, stronger effect = lower value",0.986
same,normalized growth,"locus YBR136W, strain MEC1, stronger effect = lower value",0.97
same,normalized growth,"locus YBR160W, strain CDC28, stronger effect = lower value",0.982
same,normalized growth,"locus YDL017W, strain CDC7, stronger effect = lower value",0.976
same,normalized growth,"locus YDL028C, strain MPS1, stronger effect = lower value",0.976
same,normalized growth,"locus YDL101C, strain DUN1, stronger effect = lower value",0.969
same,normalized growth,"locus YDL108W, strain KIN28, stronger effect = lower value",0.978
same,normalized growth,"locus YDL132W, strain cdc53, stronger effect = lower value",0.979
same,normalized growth,"locus YDL214C, strain PRR2, stronger effect = lower value",0.993
same,normalized growth,"locus YDR052C, strain DBF4, stronger effect = lower value",0.976
same,normalized growth,"locus YDR054C, strain cdc34, stronger effect = lower value",0.974
same,normalized growth,"locus YDR226W, strain ADK1, stronger effect = lower value",0.984
same,normalized growth,"locus YDR477W, strain SNF1, stronger effect = lower value",0.977
same,normalized growth,"locus YER123W, strain YCK3, stronger effect = lower value",0.978
same,normalized growth,"locus YER133W, strain GLC7, stronger effect = lower value",0.977
same,normalized growth,"locus YFL009W, strain cdc4, stronger effect = lower value",0.982
same,normalized growth,"locus YFL029C, strain CAK1, stronger effect = lower value",0.986
same,normalized growth,"locus YFR003C, strain YPI1, stronger effect = lower value",0.973
same,normalized growth,"locus YFR019W, strain FAB1, stronger effect = lower value",0.948
same,normalized growth,"locus YFR028C, strain CDC14, stronger effect = lower value",0.981
same,normalized growth,"locus YGR040W, strain KSS1, stronger effect = lower value",0.977
same,normalized growth,"locus YGR052W, strain FMP48, stronger effect = lower value",0.984
same,normalized growth,"locus YGR092W, strain DBF2, stronger effect = lower value",0.688
same,normalized growth,[1],1.03
same,normalized growth,[2],1.01
same,normalized growth,"locus YHR082C, strain KSP1, stronger effect = lower value",1.05
same,normalized growth,"locus YHR205W, strain SCH9, stronger effect = lower value",0.916
same,normalized growth,"locus YIL147C, strain SLN1, stronger effect = lower value",0.969
same,normalized growth,[3],0.893
same,normalized growth,"locus YJL128C, strain PBS2, stronger effect = lower value",0.957
same,normalized growth,"locus YJL157C, strain FAR1, stronger effect = lower value",0.994
same,normalized growth,"locus YJR016C, strain ILV3, stronger effect = lower value",0.982
same,normalized growth,"locus YJR066W, strain TOR1 (second series), stronger effect = lower value",0.964
same,normalized growth,[4],1.01
same,normalized growth,"locus YKL048C, strain ELM1, stronger effect = lower value",0.94
same,normalized growth,"locus YKL067W, strain YNK1, stronger effect = lower value",0.983
same,normalized growth,"locus YKL101W, strain HSL1, stronger effect = lower value",0.957
same,normalized growth,"locus YKL193C, strain SDS22, stronger effect = lower value",0.971
same,normalized growth,"locus YKL203C, strain TOR2, stronger effect = lower value",1.01
same,normalized growth,[5],0.982
same,normalized growth,"locus YLR133W, strain CKI1, stronger effect = lower value",0.993
same,normalized growth,"locus YLR403W, strain SFP1, stronger effect = lower value",0.916
same,normalized growth,"locus YML070W, strain DAK1, stronger effect = lower value",0.956
same,normalized growth,"locus YMR001C, strain CDC5, stronger effect = lower value",0.984
same,normalized growth,"locus YMR205C, strain PFK2 (second series), stronger effect = lower value",1
same,normalized growth,"locus YMR277W, strain FCP1, stronger effect = lower value",0.975
same,normalized growth,"locus YNL006W, strain LST8, stronger effect = lower value",0.989
same,normalized growth,"locus YNL020C, strain ARK1, stronger effect = lower value",0.992
same,normalized growth,"locus YNL161W, strain CBK1, stronger effect = lower value",0.986
same,normalized growth,[6],1
same,normalized growth,"locus YNL207W, strain RIO2, stronger effect = lower value",0.975
same,normalized growth,"locus YNL222W, strain SSU72, stronger effect = lower value",0.995
same,normalized growth,"locus YNL307C, strain MCK1 (second series), stronger effect = lower value",0.82
same,normalized growth,"locus YOL078W, strain AVO1, stronger effect = lower value",0.971
same,normalized growth,"locus YOL136C, strain PFK27, stronger effect = lower value",0.965
same,normalized growth,"locus YOR061W, strain CKA2, stronger effect = lower value",0.874
same,normalized growth,"locus YOR119C, strain RIO1, stronger effect = lower value",1
same,normalized growth,[7],0.996
same,normalized growth,"locus YOR329C, strain SCD5, stronger effect = lower value",0.975
same,normalized growth,"locus YPL031C, strain PHO85, stronger effect = lower value",0.96
same,normalized growth,"locus YPL153C, strain RAD53, stronger effect = lower value",0.97
same,normalized growth,"locus YPL204W, strain HRR25, stronger effect = lower value",0.951
same,normalized growth,"locus YPL209C, strain IPL1, stronger effect = lower value",0.98
same,normalized growth,[8],1.16 [resistant] (active)
same,normalized growth,"locus YPR025C, strain CCL1, stronger effect = lower value",0.979
same,normalized growth,"locus YPR106W, strain ISR1, stronger effect = lower value",0.976
same,normalized growth,"locus YPR111W, strain DBF20, stronger effect = lower value",0.979
same,normalized growth,"strain NNK1, stronger effect = lower value",0.978
same,normalized growth,"strain TSCII, stronger effect = lower value",0.981
